The values that follow come from PubChem BioAssay (Tox21).

Each structure is given as a SMILES string. Results filed as inconclusive are left out. Where a call stands in place of a potency, no number is given. Activity calls are given as the source filed them. Calls come from the whole dose curve; as a rule, active = well fitted activation curve with a large enough effect in the repeat runs; inconclusive = weak or mixed curves; inactive = flat fitted curve, though single readings scatter.

The nature of this experiment: Caspase-3/7 induction in HepG2 cells by small molecules, qHTS assay (AID 1346978). Note: nearly all actives have a fitted effect of over 15% in size. Conditions: HepG2 caspase-3/7 activation, Caspase-Glo luminescence, 17 h; series mostly up to 92.4 µM. The source says:
National Center for Advancing Translational Sciences [NCATS] NIH Chemical Genomics Center [NCGC] U.S. Environmental Protection Agency [EPA] National Institutes of Environmental Health Sciences [NIEHS] National Toxicology Program [NTP] Assay overview: Apoptosis is a process of programmed cell death and plays a central role in the development of multicellular organisms. It is a highly regulated process and induces cell death by activating caspases, which are the members of cysteine aspartic acid-specific protease (caspase) family. Caspases involved in apoptosis are classified by their mechanism of action as initiator caspases (caspase-2, -8, -9 and -10) and executioner caspases (caspase-3, -6, and -7). Inhibition of apoptosis results in number of cancers, autoimmune diseases, inflammatory diseases and viral infection. To identify small molecule compounds that induce apoptosis, a homogeneous, luminescent Caspase-Glo 3/7 assay was used. Wild type HepG2 cells were used to screen Tox21 libraries for identifying caspase-3/7 activity inducers.
Assay Protocol Summary: HepG2 cells were dispensed at 2,000 per well in 5uL of culture medium into white solid bottom 1536-well plates (Corning Life Sciences, Corning, NY) using a Multidrop Combi (Thermo Scientific, Waltham, MA) dispenser. The assay plates were incubated at 37 C and 5% CO2 for 5hr, and then 23nL of compounds dissolved in DMSO and positive control were transferred using a Pintool station (Wako, San Diego, CA). The assay plates were incubated at 37C and 5% CO2 for 17hr. For caspase-3/7 activity read, 4uL of Caspase-Glo 3/7 reagent (Promega Corporation, Madison, WI) was added to each well of the assay plates using Flying Reagent Dispenser (FRD, Aurora Discovery, San Diego, CA) and incubated the assay plates at room temperature for 30min. The luminescence signal was quantified using a ViewLux plate reader (Perkin Elmer, Shelton, CT).
Regarding `CC(C)(C)NC(N)=O`, the Potency entry is “inactive”.
Next, `Cc1cccc2nccnc12`: “inactive”; `O=C(NCCc1c[nH]c2ccccc12)c1cccnc1`: “inactive”.
Consider `CCCCOCCOC(=O)COc1nc(Cl)c(Cl)cc1Cl`, for which the Potency entry was “inactive”.
Next, `C=CCCCCCCCCCCCC`: “inactive”; `OCCCCC(O)CO` (stereo not given): “inactive”; `CCCCCCCCCCCCCC`: “inactive”.
Turning to `CCc1ccc(C=O)cc1`, the Potency result is “inactive”.
Next, `C[Si](C)(C)C`: “inactive”.
Next, `O=C1CC(c2ccc(Cl)cc2)CC(=O)N1`: “inactive”; `COc1ccc(OC)c(Cl)c1`: “inactive”; `CC(COC(C)(C)C)OCCCO` (stereo not given): “inactive”.
Turning to `O=C1c2cccc3c2[C@H](CCC3)CN1[C@@H]1CN2CCC1CC2`, the Potency result is “inactive”.
Next, `O=C(NCCN1CCOCC1)c1ccc(Cl)cc1`: “inactive”; `COc1ccc(S(=O)(=O)N2c3ccc(Cl)cc3[C@@](O)(c3ccccc3Cl)[C@H]2C(=O)N2CCC[C@@H]2C(N)=O)cc1OC`: “inactive”; `CCC(C)NC(N)=O` (stereo not given): “inactive”.
Next, `O=C(O)c1cc(Cl)cc([N+](=O)[O-])c1Cl`: “inactive”.
For `CC1(CO)CN(c2ccccc2)NC1=O` (stereo not given), the Potency entry was “inactive”.
As to `Cc1cc(Cl)c(C)cc1Cl`, the Potency result was “inactive”.
With `COC(=O)CCc1ccc(OCC(O)CNC(C)C)cc1` (stereo not given), the Potency result was “inactive”.
Next, `COc1cc(N)ccc1C`: “inactive”.
Next, `CNS(=O)(=O)CCc1ccc2[nH]cc(C3CCN(C)CC3)c2c1`: “inactive”.
Next, `CC1COc2ccccc2N1` (stereo not given): “inactive”; `CCCCCOC(=O)CCC`: “inactive”; `CCO[Si](CCCS)(OCC)OCC`: “inactive”.
Take `On1nnc2ccccc21`: the Potency entry is “inactive”.
Next, `O=C(O)c1ccc(Cl)cc1Cl`: “inactive”.
Next, `O=C1CCCC(=O)O1`: “inactive”; `CN(C)c1ccc(C=O)cc1`: “inactive”.
In the case of `CC(C)c1ccc2cc(C(C)C)ccc2c1`, the Potency result is “inactive”.
Next, `C[C@H](N)[C@H](O)c1cccc(O)c1`: “inactive”.
In the case of `CC(=O)Nc1ccc(S(=O)(=O)Nc2ccc([N+](=O)[O-])cc2)cc1`, the Potency entry was “inactive”.
Turning to `CC(CC=O)CCCC(C)(C)O` (stereo not given), the Potency entry is “inactive”.
Consider `CNC(=O)[C@H]1O[C@@H](n2cnc3c(NCc4cc(Cl)ccc4OCc4cc(C)no4)ncnc32)[C@H](O)[C@@H]1N`, for which the Potency entry was “inactive”.
Next, `c1ccc2nccnc2c1`: “inactive”.
Next, `CCCOC(=O)C(C)O` (stereo not given): “inactive”; `CCOc1cc([N+](=O)[O-])c(OCC)cc1N1CCOCC1`: “inactive”.
`COc1cc(C(=S)N2CCOCC2)cc(OC)c1OC`: the Potency result is “inactive”.
Next, `BrCCCCCBr`: “inactive”; `CCCC(=O)C(C)=O`: “inactive”.
